# NFkB SMM – NF-kappa-B p105 (human) binding; P19838; Small molecule microarray, anti-His fluorescence binding; calls only; 1.3% of 17,000 active;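 active = spot fluorescence over background significantly raised, with a chance value under 7% in all four replicate spots of the compound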;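 note: probe protein is his-tagged human p50 processed subunit at 1 µg/ml; raw spot fluorescence signals with no normalization applied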
# Target sequence (P19838 1-433 limits assumed): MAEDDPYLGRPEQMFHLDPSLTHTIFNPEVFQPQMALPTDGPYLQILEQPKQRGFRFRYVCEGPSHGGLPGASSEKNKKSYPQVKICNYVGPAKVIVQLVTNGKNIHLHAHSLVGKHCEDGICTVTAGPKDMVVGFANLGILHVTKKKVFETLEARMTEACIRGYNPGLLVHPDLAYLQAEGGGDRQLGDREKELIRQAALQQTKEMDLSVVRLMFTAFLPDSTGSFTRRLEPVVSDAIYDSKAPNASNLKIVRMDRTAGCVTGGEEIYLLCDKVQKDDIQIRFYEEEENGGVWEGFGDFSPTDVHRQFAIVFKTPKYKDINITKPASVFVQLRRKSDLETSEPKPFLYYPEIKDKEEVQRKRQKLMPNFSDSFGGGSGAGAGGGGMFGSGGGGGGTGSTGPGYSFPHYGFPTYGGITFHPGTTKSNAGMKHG
# STAT3 binder – binders of human STAT3; P40763; Small molecule microarray, His-STAT3 binding, anti-His fluorescence; calls only; 0.2% of 17,000 active; AID 624138;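 active = compounds whose four printed spots each show fluorescence over background unusually high for their array block, chance value under 7%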
# mut p53 SMM – mutant p53 (human) binding; 0.4% of 17,000 active; calls only; small molecule microarray binding, anti-GST fluorescence; AID 624136;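 active = compounds whose four printed spots each glow above background more than chance allows, each with a p-value under 7%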
# c-Myc SMM – binders of human c-Myc; 1.5% of 17,000 active; calls only; P01106; AID 624141; small molecule microarray, His-c-Myc binding, anti-His fluorescence;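 active = spot fluorescence over background with P-value below 7% in all four replicate spots, showing protein binding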;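 note: score is binary with 100 for all four spots passing and 0 otherwise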
# * marks the source's active call; other numbers are inactive results; i = inactive; . = no result given; + = active, no number. Shown are actives, neighbours in structure and some others; about 2.1% of the full set was active somewhere.
SMILES,NFkB SMM,STAT3 binder,mut p53 SMM,c-Myc SMM
COC(=O)C(CC#Cc1ccc2c(c1)[C@]1(C(=O)N2)[C@H](C(=O)N2CCN(c3ncccn3)CC2)[C@H]2C(=O)O[C@H](c3ccccc3)[C@H](c3ccccc3)N2[C@@H]1c1ccc(OCCO)cc1)C(=O)OC,+,i,i,i
C[C@@H]1CCCCO[C@@H](CN(C)C(=O)Nc2cccc3ccccc23)[C@H](C)CN([C@@H](C)CO)C(=O)c2cc(NC(=O)c3ccncc3)ccc2O1,+,i,i,+
C[C@H]1CN([C@@H](C)CO)C(=O)Cc2cc(NS(=O)(=O)c3ccc(Cl)cc3)ccc2O[C@H]1CN(C)CC1CCCCC1,i,i,i,i
COc1ccc(C#Cc2ccc3c(c2)[C@]2(C(=O)N3)[C@H](c3ccc(OCCO)cc3)N3[C@H](c4ccccc4)[C@H](c4ccccc4)OC(=O)[C@H]3[C@@H]2C(=O)N2CCc3cc(OC)c(OC)cc3C2)cc1,+,i,i,i
Cc1cc2nn(-c3ccccc3)nc2cc1NC(=O)C(C)(C)Oc1ccc(Cl)cc1,i,i,i,i
O=C1c2ccccc2C(=O)N1CC1CCN(Cc2cccc(OCCO)c2)CC1,i,i,i,+
C[C@@H]1CN([C@@H](C)CO)C(=O)c2cc(NC(=O)Nc3ccc4c(c3)OCO4)ccc2O[C@H]1CN(C)CC1CCCCC1,+,i,i,i
COc1cc2c(cc1-c1coc3c4c(ccc3c1=O)OC(C)(C)C=C4)OCO2,i,i,i,i
Cc1noc(C)c1S(=O)(=O)N(C)C[C@H]1OCCCC[C@H](C)Oc2ccc(NC(=O)NC(C)C)cc2C(=O)N([C@H](C)CO)C[C@@H]1C,i,i,i,i
CCN(CC)CCSc1nnc2c3cc(C)ccc3n(C)c2n1,i,i,i,i
Cc1nn(C(=O)Cn2nc([N+](=O)[O-])cc2C)c(C)c1Cl,i,i,i,+
COCc1c(Br)c(C)nc(OCC(=O)O)c1C#N,+,i,i,+
CC(C)NC(=O)N(C)C[C@H]1OCCCC[C@H](C)Oc2ccc(NC(=O)Nc3ccc(C(F)(F)F)cc3)cc2C(=O)N([C@@H](C)CO)C[C@H]1C,+,i,i,+
N#Cc1c(NC(=S)NC(=O)c2cncc(Br)c2)sc2c1CCCC2,i,i,i,i
Cc1cc(C)nc(SC(C)C(=O)Nc2ccc(Cl)cc2)n1 (centres undefined),i,i,i,i
C[C@H]1CCCCO[C@@H](CN(C)C(=O)Nc2ccccc2)[C@@H](C)CN([C@@H](C)CO)C(=O)c2cc(NC(=O)c3ccncc3)ccc2O1,i,i,i,i
COC1CC(OC2CCC3(C)C(CCC4(O)C3CC(OC(=O)c3ccccc3)C3(C)C(O)(C(C)=O)CCC43O)C2)OC(C)C1OC1CC(OC)C(OC2OC(C)C(OC3OC(CO)C(O)C(O)C3O)C(OC)C2O)C(C)O1 (centres undefined),+,i,i,+
CC(C)C(NC=O)C(=O)N1CCC2Oc3ccc(cc3)/C=C\NC(=O)C(Cc3ccccc3)NC(=O)C21 (centres undefined),i,i,i,i
CC(C)NC(=O)Nc1ccc2c(c1)C(=O)N([C@@H](C)CO)C[C@H](C)[C@@H](CN(C)Cc1ccccc1)OCCCC[C@H](C)O2,+,i,i,+
Cc1c(C(=O)N(C)C2CCCCC2)sc2nc3ccc(N)cc3n12,i,i,i,+
COc1ccc(OC)c(N(CC(=O)Nc2c(F)cccc2F)S(C)(=O)=O)c1,i,i,i,i
Cc1ccccc1NC(=O)COc1ccc(-c2nc3sc4c(c3c(=O)[nH]2)CCCC4)cc1,i,i,i,i
C[C@@H]1CN([C@@H](C)CO)C(=O)c2cc(NC(=O)c3ccncc3)ccc2O[C@@H](C)CCCCO[C@@H]1CN(C)C(=O)Nc1cccc2ccccc12,i,+,+,i
C[C@H](CO)N1C[C@H](C)[C@H](CN(C)C(=O)Nc2ccccc2)OCCCC[C@H](C)Oc2ccc(NC(=O)CCC(F)(F)F)cc2C1=O,+,i,i,i
CCC(C)[C@@H](CO[C@@H](Cc1ccccc1)C(=O)N[C@@H](CCS(C)(=O)=O)C(=O)OC(C)C)NC[C@@H](N)CS (some centres undefined),i,i,i,i
SMILES,NFkB SMM,STAT3 binder,mut p53 SMM,c-Myc SMM
C[C@@H]1CCCCO[C@H](CN(C)C(=O)Nc2ccc(C(F)(F)F)cc2)[C@H](C)CN([C@H](C)CO)C(=O)c2cc(NS(C)(=O)=O)ccc2O1,i,i,i,+
Cn1c2ccccc2c2nnc(SCC(=O)c3ccc(Cl)cc3)nc21,i,i,i,+
Cn1c(=O)oc2cc(S(=O)(=O)NCCC(=O)O)ccc21,i,i,i,i
O=C1C(=O)N(CCCn2ccnc2)C(c2ccccc2)C1C(=O)c1ccco1 (centres undefined),i,i,i,i
C[C@@H]1CN([C@H](C)CO)C(=O)c2cccc(NC(=O)Nc3ccc(C(F)(F)F)cc3)c2O[C@@H]1CN(C)S(C)(=O)=O,i,i,i,i
COc1ccc(NC(=O)c2ccco2)cc1NC(=S)NC(=O)c1cc2ccccc2o1,i,i,i,i
Cc1ccc(-c2cc(C(=O)NCCN3CCOCC3)c3cccc(C)c3n2)c(C)c1,i,i,i,i
COc1ccc(S(=O)(=O)Nc2cccc3c2O[C@@H](CN(C)Cc2ccc(C(F)(F)F)cc2)[C@H](C)CN([C@H](C)CO)C3=O)cc1,i,+,i,i
COC(=O)CN(c1cc(Cl)cc(Cl)c1)S(=O)(=O)c1ccccc1,i,i,i,i
C=CCOC(=O)[C@H]1[C@@H]2C(=O)O[C@@H](c3ccccc3)[C@@H](c3ccccc3)N2[C@@H](c2ccc(OCCOC(=O)[C@@H]3C[C@@H]4C(=O)N[C@@H](Cc5ccccc5)C(=O)N4[C@@H]3c3cccc(OCCO)c3)cc2)[C@]12C(=O)Nc1ccc(I)cc12,+,i,i,i
C[C@H]1CCCCO[C@H](CN(C)C(=O)c2ccccc2)[C@@H](C)CN([C@@H](C)CO)C(=O)c2cc(NC(=O)Nc3ccc4c(c3)OCO4)ccc2O1,i,i,+,i
CCCCc1ccc(-c2csc(NC(=O)c3ccccc3[N+](=O)[O-])c2C(N)=O)cc1,i,i,i,i
CN1C(=O)N[C@@H]2c3ccccc3O[C@@]1(CO)[C@@H]2COC(=O)c1ccccc1,i,i,i,i
C[C@@H]1CCCCO[C@@H](CN(C)C(=O)Nc2cccc3ccccc23)[C@H](C)CN([C@H](C)CO)C(=O)c2cc(NC(=O)c3ccncc3)ccc2O1,+,i,i,+
COc1ccccc1C(=O)Oc1c(CN2CCOCC2)cc(Cl)c2cccnc12,i,i,i,i
CC(C)NC(=O)Nc1ccc2c(c1)C(=O)N([C@@H](C)CO)C[C@H](C)[C@@H](CN(C)Cc1ccccc1)OCCCC[C@@H](C)O2,i,i,i,+
CCCN(CCC)CC1CCCCN1CCNC(=O)N1c2ccccc2C(=O)Nc2cccnc21 (centres undefined),i,i,+,i
COc1ccc2nc(Nc3nc(C)c(CCC(C)C)c(=O)[nH]3)nc(C)c2c1,+,i,i,i
C[C@@H]1CN([C@@H](C)CO)C(=O)c2cccc(NC(=O)Nc3ccc(C(F)(F)F)cc3)c2O[C@H]1CN(C)S(=O)(=O)c1cn(C)cn1,+,i,i,+
C#C[C@]1(O)CC[C@H]2[C@@H]3CCC4=Cc5oncc5C[C@]4(C)[C@H]3CC[C@@]21C,i,i,.,+
COCC1OC(OC(C)(C)C2CCC3(C)C=C(C4CCC5C4(C)CC(O)C4OC(C(C)(C)OC6OC(CO)C(O)C(O)C6NC(C)=O)CCC45C)CCC3O2)C(NC(C)=O)C(O)C1O (centres undefined),+,i,i,+
